According to the supplement of paper PMC10849652:
Of roughly 7,900 targets only a part is listed; those with a hit were picked by preference. About 0.6% of all pairs of compound and target were hits.

Compound: CCCc1cc(C)[nH]c(=O)c1CNC(=O)c1cc(-c2ccnc(N3CCN(C)CC3)c2)cc2c1cnn2C(C)C
Assay: log2 fold change, soluble protein after heating vs DMSO (PISA); higher = thermal stabilisation; K562 cells, 10 uM, 30 min; active = over 0.2 and 3.5 SD of the protein, either way, in both replicates (recomputed)
In short: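 Quantification of soluble protein used TMTpro 16plex LC-MS/MS, with channel sums equalised. Samples were the supernatant after 21,000xg for 90 min of pooled aliquots from K562 cells (2×10^6 cells/mL) treated with 10 μM compound for 30 min, heated for 3 min over 48°C-58°C, and extracted in PBS with 0.5% NP-40 at 4°C. Values, from duplicates, describe thermal stability against control samples on a log2 fold-change scale.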

UniProt Q8IWV8, sequence (Q8IWV8 whole entry, looked up): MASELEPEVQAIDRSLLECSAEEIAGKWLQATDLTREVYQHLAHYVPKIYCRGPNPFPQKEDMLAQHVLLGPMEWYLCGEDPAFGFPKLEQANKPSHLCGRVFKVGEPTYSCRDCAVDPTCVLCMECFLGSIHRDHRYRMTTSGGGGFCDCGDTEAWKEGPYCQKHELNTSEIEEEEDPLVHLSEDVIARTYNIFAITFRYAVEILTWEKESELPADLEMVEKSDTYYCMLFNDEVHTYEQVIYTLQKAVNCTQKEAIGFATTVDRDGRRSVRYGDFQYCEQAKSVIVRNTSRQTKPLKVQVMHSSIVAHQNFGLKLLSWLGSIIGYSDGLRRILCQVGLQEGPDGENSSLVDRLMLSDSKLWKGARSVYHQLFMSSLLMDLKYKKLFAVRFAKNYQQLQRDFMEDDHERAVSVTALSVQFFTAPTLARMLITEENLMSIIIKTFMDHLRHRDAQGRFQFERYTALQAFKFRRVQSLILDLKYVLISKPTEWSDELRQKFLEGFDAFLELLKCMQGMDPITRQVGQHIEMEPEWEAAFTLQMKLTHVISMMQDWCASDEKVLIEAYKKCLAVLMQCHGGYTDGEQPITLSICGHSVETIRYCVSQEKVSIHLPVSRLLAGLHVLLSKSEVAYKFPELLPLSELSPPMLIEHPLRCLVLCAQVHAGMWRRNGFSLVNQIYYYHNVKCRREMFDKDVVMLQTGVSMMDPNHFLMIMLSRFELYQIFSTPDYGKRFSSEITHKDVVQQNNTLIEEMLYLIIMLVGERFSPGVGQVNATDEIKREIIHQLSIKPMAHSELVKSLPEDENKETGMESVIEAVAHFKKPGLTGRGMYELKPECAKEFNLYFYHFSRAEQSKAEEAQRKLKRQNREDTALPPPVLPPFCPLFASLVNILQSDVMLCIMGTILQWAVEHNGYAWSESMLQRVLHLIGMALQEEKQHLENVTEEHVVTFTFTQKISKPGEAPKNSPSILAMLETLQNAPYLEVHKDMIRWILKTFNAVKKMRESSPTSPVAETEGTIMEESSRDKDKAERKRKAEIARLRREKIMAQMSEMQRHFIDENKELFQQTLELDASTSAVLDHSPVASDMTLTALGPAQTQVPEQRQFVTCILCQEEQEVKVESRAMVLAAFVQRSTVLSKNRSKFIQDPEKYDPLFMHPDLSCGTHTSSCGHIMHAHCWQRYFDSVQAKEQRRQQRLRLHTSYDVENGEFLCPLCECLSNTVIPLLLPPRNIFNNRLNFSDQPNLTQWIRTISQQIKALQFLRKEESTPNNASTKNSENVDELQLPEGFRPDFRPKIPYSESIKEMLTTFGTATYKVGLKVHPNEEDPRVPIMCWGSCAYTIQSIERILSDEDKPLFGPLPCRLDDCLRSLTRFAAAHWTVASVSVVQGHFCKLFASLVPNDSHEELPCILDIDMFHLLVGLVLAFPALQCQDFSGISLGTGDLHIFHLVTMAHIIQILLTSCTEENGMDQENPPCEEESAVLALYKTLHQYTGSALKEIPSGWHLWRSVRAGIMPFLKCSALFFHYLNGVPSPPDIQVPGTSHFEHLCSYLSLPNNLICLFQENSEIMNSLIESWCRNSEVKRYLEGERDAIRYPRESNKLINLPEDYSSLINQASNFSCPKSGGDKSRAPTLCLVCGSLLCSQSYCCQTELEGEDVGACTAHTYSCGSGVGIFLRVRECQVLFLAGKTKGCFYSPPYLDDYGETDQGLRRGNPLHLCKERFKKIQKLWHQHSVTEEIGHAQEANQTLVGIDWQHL
UniProt Q9Y4E8, sequence (Q9Y4E8 whole entry, looked up): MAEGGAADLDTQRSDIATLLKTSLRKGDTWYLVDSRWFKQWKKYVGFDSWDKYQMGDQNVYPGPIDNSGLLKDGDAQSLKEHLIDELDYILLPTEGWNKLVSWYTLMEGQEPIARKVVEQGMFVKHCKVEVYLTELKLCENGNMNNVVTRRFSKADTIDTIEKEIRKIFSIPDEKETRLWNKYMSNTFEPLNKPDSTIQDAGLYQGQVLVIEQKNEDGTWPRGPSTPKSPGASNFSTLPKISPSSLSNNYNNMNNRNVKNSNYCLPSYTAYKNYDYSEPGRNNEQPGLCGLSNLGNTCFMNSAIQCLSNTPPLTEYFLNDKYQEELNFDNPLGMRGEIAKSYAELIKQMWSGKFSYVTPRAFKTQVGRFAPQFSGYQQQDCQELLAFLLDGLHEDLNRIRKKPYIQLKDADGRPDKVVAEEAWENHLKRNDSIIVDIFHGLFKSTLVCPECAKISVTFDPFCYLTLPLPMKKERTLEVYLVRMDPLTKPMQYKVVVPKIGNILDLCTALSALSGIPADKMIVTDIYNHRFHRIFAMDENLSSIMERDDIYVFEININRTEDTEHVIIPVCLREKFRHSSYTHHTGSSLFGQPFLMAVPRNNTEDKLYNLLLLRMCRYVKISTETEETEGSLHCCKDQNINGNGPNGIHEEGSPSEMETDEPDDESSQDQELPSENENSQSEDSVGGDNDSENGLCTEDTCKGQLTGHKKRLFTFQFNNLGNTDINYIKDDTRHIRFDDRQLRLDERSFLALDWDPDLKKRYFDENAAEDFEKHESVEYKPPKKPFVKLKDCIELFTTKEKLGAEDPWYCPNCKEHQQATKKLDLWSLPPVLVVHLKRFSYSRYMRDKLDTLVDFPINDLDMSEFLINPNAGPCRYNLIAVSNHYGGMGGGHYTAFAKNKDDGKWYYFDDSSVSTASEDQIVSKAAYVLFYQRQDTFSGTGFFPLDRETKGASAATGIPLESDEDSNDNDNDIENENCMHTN
UniProt Q9HAD4, sequence (Q9HAD4 whole entry, looked up): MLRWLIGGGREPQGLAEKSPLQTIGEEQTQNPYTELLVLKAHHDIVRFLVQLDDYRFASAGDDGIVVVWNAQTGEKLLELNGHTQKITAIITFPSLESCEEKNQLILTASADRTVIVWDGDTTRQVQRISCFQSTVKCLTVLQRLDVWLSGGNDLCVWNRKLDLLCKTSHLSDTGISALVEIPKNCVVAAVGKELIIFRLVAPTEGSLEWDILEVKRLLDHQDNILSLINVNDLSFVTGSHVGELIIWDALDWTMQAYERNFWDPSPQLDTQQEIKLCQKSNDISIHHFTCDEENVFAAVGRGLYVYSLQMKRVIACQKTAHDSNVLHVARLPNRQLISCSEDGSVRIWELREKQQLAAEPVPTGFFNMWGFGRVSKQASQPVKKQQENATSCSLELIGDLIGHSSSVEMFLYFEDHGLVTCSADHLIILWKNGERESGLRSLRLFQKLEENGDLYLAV
UniProt Q13263, sequence (Q13263 whole entry, looked up): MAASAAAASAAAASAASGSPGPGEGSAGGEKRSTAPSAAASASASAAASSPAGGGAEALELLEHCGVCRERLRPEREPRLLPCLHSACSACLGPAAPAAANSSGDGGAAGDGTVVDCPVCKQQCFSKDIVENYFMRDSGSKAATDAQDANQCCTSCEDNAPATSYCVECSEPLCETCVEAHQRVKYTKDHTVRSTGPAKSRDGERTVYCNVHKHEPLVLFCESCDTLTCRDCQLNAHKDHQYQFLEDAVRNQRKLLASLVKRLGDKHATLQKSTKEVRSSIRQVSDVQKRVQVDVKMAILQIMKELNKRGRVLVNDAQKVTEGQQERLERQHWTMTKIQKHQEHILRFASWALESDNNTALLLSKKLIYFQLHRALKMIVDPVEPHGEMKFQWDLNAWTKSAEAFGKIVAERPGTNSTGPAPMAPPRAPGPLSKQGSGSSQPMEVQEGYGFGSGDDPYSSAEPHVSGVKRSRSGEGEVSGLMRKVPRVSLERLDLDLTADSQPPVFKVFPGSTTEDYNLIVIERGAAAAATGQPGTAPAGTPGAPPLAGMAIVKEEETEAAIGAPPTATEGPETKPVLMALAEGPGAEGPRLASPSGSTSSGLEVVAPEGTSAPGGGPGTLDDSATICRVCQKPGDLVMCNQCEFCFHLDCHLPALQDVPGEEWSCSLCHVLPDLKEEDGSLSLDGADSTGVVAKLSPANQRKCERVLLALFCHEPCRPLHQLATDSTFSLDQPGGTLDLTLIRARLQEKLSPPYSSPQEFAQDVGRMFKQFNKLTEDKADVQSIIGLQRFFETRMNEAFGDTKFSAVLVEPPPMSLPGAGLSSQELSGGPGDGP
UniProt P26368, sequence (P26368 whole entry, looked up): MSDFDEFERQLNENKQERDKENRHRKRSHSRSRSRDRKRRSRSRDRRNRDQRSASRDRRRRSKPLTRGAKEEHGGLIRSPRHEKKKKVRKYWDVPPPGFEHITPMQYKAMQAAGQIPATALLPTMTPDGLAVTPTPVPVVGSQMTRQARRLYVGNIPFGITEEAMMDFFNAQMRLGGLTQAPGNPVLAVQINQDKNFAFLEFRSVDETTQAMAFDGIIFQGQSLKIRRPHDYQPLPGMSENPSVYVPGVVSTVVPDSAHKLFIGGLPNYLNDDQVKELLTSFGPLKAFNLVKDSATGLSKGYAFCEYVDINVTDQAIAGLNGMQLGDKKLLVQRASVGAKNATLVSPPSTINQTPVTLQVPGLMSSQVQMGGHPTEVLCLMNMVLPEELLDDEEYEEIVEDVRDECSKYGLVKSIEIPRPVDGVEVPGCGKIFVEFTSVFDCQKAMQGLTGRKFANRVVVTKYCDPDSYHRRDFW
UniProt Q01081, sequence (Q01081 whole entry, looked up): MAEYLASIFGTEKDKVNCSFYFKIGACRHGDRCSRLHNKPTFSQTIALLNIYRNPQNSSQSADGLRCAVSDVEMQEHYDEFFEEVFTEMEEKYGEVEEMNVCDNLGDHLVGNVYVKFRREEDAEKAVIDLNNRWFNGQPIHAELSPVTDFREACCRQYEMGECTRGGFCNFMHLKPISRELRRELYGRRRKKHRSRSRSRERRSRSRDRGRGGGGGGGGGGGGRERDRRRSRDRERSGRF
UniProt Q16763, sequence (Q16763 whole entry, looked up): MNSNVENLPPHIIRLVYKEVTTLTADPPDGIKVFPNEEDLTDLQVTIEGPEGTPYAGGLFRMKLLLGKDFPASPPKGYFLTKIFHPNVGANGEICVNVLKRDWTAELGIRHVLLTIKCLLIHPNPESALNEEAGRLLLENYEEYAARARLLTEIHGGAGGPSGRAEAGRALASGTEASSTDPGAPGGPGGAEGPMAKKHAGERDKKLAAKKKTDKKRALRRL
UniProt Q8N4H5, sequence (Q8N4H5 whole entry, looked up): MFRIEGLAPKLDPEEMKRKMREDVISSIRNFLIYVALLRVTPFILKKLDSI

log2 fold change, inactive:
WDHD1 (UniProt O75717) 0.022
TOMM5 isoform 2 (UniProt Q8N4H5) 0.141
WDR41 (UniProt Q9HAD4) -0.011
XPO5 (UniProt Q9HAV4) 0.014
VARS2, A0A0G2JL52 -0.018
WNK1 isoform 7 (UniProt Q9H4A3) -0.006
TRIM28 (UniProt Q13263) 0.012
WRB (UniProt O00258) -0.074
UBR2 (UniProt Q8IWV8) -0.038
UBE2S (UniProt Q16763) -0.007
VPS13B (UniProt Q7Z7G8) -0.008
TRMT10C (UniProt Q7L0Y3) -0.013
XPNPEP3 (UniProt Q9NQH7) 0.013
TMEM189-UBE2V1 (UniProt I3L0A0) -0.182
USP15 (UniProt Q9Y4E8) 0.041
VWA8 (UniProt A3KMH1) 0.032
TUBAL3 (UniProt A6NHL2) -0.207
XPO1 (UniProt O14980) -0.011
U2AF2 (UniProt P26368) -0.028
WDR47 (UniProt O94967) -0.004
U2AF1 isoform 2 (UniProt Q01081) -0.009
XPNPEP1 isoform 3 (UniProt Q9NQW7) -0.01
UBA1 (UniProt P22314) 0.058
